Screening results as filed in PubChem BioAssay.
Only some compounds are listed: those with a hit (about 2.8% of all), similar ones and a draw of the others.
KDM5B inhibitor: Primary screen for KDM5B Histone Demethylases FDH-coupled qHTS. AID 1347165, 2019. actives 2.6% (n = 220,000). KDM5B demethylase, FDH-coupled NADH fluorescence (FDH is formaldehyde dehydrogenase). Potency, µM (doses to about 57.7 µM), most hits filed as inhibitors. Lysine-specific demethylase 5B (Homo sapiens), Q9UGL1; also: nearly all actives have a fitted effect of over 70% in size
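KDM5BΔAP (200 nM final) in 50 mM HEPES pH 7.5, 0.01% Tween-20 was preincubated 10 min at RT with compound over a concentration range. Substrate mix (H3K4me3 12.5 µM, α-KG 25 µM, Fe²⁺, ascorbate, NAD⁺, FDH) was added, and NADH fluorescence change over 30 min gave dose-response curves.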
IP6K1 inhibitor: Primary qHTS assay for small molecule inhibitors of Inositol hexaphosphate kinase 1 (IP6K1); IP6K1 kinase, ADP-Glo luminescence, 2 h; hits give low values; actives 0.81% (n = 140,000); activity change, % (series mostly up to about 58 µM); Inositol hexakisphosphate kinase 1 (Homo sapiens), Q92551; AID 1645851, 2021; in the data active = activity change below about -25%
Target sequence (Q92551 whole entry, looked up): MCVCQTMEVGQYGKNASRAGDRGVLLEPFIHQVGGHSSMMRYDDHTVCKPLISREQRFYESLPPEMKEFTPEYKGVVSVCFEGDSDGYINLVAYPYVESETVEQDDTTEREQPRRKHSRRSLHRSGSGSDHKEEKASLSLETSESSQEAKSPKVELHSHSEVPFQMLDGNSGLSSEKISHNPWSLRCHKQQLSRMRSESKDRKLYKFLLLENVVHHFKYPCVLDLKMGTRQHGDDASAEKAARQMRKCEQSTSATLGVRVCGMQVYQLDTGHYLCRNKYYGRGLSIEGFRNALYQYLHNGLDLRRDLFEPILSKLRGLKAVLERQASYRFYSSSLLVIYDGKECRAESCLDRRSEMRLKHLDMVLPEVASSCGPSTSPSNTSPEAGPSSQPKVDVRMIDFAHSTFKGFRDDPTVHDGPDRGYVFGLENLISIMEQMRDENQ
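ADP-Glo luminescence measures ADP made by human IP6K1 during a 2 h RT reaction with ATP/IP6 (mix at 1.3 mM/130 uM); top library doses 57.5 and 19.1 uM final.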
IP6K1 conf: Confirmatory qHTS assay for small molecule inhibitors of Inositol hexaphosphate kinase 1 (IP6K1); shares compounds with IP6K1 inhibitor; recombinant IP6K1 kinase, ADP-Glo luminescence, 2 h; Potency, µM (titrated, usually from 49 µM), most hits filed as inhibitors; actives 13% (n = 1,200); AID 1645852, 2021; also: nearly all actives have a fitted effect of over 65% in size
A number is an active result; ! = not active in a repeat. Unless noted, calls follow the shape of the dose curve; as a rule, active = well fitted inhibition curve with a large enough effect; inconclusive = small, poorly fitted or top-dose-only effect; inactive = no such curve, though single readings can be large or run the other way.

What do the screens show for `Cc1cn2nc(C(=O)Nc3ccc4c(c3)OCO4)cc2c(N(C)Cc2ccccc2)n1`?
KDM5B inhibitor: inconclusive; IP6K1 inhibitor: inactive

What do the screens show for `Cc1cc2nc(/C(C#N)=C/c3ccc(F)c(Br)c3)[nH]c2cc1C`?
KDM5B inhibitor: inactive

How did COCC(=O)N[C@@H]1C[C@H](COC)[C@@H](O)[C@H]1O do in these assays?
KDM5B inhibitor: inactive; IP6K1 inhibitor: inactive

What do the screens show for `O=C(c1ccc(N2CCCC(CO)C2)nc1)N1CCC(N2CCOCC2)CC1` (stereo not drawn)?
KDM5B inhibitor: inconclusive; IP6K1 inhibitor: -35; IP6K1 conf: inactive

Results for Cc1oc2ccc(O)c(CN(C)Cc3ccccc3)c2c1C(=O)Nc1ccccc1 ?
KDM5B inhibitor: inactive; IP6K1 inhibitor: -28; IP6K1 conf: inactive

What do the screens show for `COc1ccc(-c2nc(C#N)c(N3CCN(C(=O)c4cccs4)CC3)o2)cc1`?
KDM5B inhibitor: inactive

What do the screens show for `CCOC(=O)c1nc(N(CC)Cc2ccccc2)c2ccccc2n1`?
KDM5B inhibitor: inactive

What do the screens show for `COc1ccc(-c2nc(CSCC(=O)NCc3cccnc3)c(C)o2)cc1OC`?
KDM5B inhibitor: inactive

How did COc1ccc(Cc2nc3nccc(-c4cccs4)n3n2)cc1 do in these assays?
KDM5B inhibitor: inactive; IP6K1 inhibitor: inactive

Results for Cc1ccc2[nH]c(=O)c(CCC(=O)O)cc2c1 ?
KDM5B inhibitor: inconclusive; IP6K1 inhibitor: inactive

Results for O=C(NCc1ccccc1)c1ccc2c(c1)n(Cc1ccc(F)cc1)c(=O)c1ccnn12 ?
KDM5B inhibitor: inconclusive; IP6K1 inhibitor: inactive

How did COc1cc([C@H]2Oc3cc([C@H]4Oc5cc(O)cc(O)c5C(=O)[C@@H]4O)ccc3O[C@@H]2CO)ccc1O do in these assays?
IP6K1 inhibitor: -79; IP6K1 conf: 7.3µM

How did COc1ccc(-c2noc([C@@H]3Cc4nc[nH]c4CN3C(=O)c3ccc(F)cc3)n2)cc1 do in these assays?
KDM5B inhibitor: inactive; IP6K1 inhibitor: inactive

Results for Cc1nc2c(s1)C[C@]1(C)CCC([C@H](C)C(=O)N3CCOCC3)[C@H](O)[C@H]1[C@@H]2C (stereo partly drawn) ?
KDM5B inhibitor: inactive; IP6K1 inhibitor: inactive

How did COc1ccc2[nH]c(=O)c(CCC(=O)NCCc3ccc(S(N)(=O)=O)cc3)cc2c1 do in these assays?
KDM5B inhibitor: inconclusive; IP6K1 inhibitor: inactive

What do the screens show for `Brc1ccc(CN2CCC(c3nc4ccncc4[nH]3)C2)cc1` (stereo not drawn)?
KDM5B inhibitor: inconclusive; IP6K1 inhibitor: -52!; IP6K1 conf: inconclusive

Results for CCOc1ccc(N(Cc2cc3cccc(C)c3[nH]c2=O)C(=O)C(C)C)cc1 ?
KDM5B inhibitor: inactive

What do the screens show for `CCOC(=O)c1c(-c2ccccc2)nc2ccccc2c1-c1ccccc1`?
KDM5B inhibitor: inactive

What do the screens show for `O=C(c1ccccc1)N1Cc2[nH]cnc2C[C@H]1c1nc(-c2ccc(Cl)cc2)no1`?
KDM5B inhibitor: inactive; IP6K1 inhibitor: -38.7; IP6K1 conf: inconclusive

What do the screens show for `CC(C)c1noc(-c2ccn3c(CNC(=O)Cc4ccc(F)cc4)nnc3c2)n1`?
KDM5B inhibitor: inactive; IP6K1 inhibitor: inactive

Results for COc1ccc(S(=O)(=O)N2CC[C@@H](CC(=O)O)[C@@H](CC3=NCCc4cc(OC)c(OC)cc43)C2)cc1 ?
KDM5B inhibitor: inactive; IP6K1 inhibitor: inactive

How did COc1ccc(F)cc1-c1ccc(CN2CCC(NC(=O)c3ccncc3)C2)cc1 (stereo not drawn) do in these assays?
IP6K1 inhibitor: inactive

How did CCc1nn(CC(=O)N2CCN(c3cccc(Cl)c3)CC2)c(=O)c2cc3sccc3n12 do in these assays?
KDM5B inhibitor: inactive; IP6K1 inhibitor: inactive

Results for COc1cc2ncnc(Nc3cccc(I)c3)c2cc1OC ?
IP6K1 inhibitor: -33; IP6K1 conf: 12µM

Results for COc1ccc(CCc2nc3nccc(-c4ccco4)n3n2)cc1OC ?
KDM5B inhibitor: inactive; IP6K1 inhibitor: inactive

How did Cc1ccc(CS(=O)(=O)c2ncc(Cl)c(C(=O)Nc3nc4ccc(F)cc4s3)n2)cc1 do in these assays?
KDM5B inhibitor: inconclusive; IP6K1 inhibitor: -28; IP6K1 conf: inactive

What do the screens show for `Cc1nn(-c2ccccc2)c2c1C(C)N(C1CCN(C(=O)c3cccc(C(F)(F)F)c3)CC1)C2=O` (stereo not drawn)?
IP6K1 inhibitor: inactive

What do the screens show for `CC(C)c1cccc(NC(=O)c2ccc(CN3C(=O)NC4(CCOCC4)C3=O)cc2)c1`?
KDM5B inhibitor: inactive; IP6K1 inhibitor: inactive

What do the screens show for `COc1ccc(Nc2ccnc(N3CCN([S+](=O)([O-])c4cccc(C(F)(F)F)c4)CC3)n2)cc1`?
IP6K1 inhibitor: inactive

How did CCc1nn(CC(=O)N2CCN(c3cccc(C)c3C)CC2)c(=O)c2cc3sccc3n12 do in these assays?
KDM5B inhibitor: inactive; IP6K1 inhibitor: -28.9; IP6K1 conf: inactive
